The source of these data is PubChem BioAssay (Tox21).

Test [1] in a line: qHTS assay to identify small molecule agonists of the TGF-beta/Smad signaling pathway - cell viability counter screen (AID 1346829). Further: top concentration of the series differs between compounds; nearly all actives have a fitted effect of over 45% in size. The gist of the method: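 Tox21 qHTS format: SBE-bla HEK 293T cells treated with DMSO-dissolved compounds for 5 hr; CellTiter-Glo luminescence after 30 min at room temperature.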
The nature of test [2]: qHTS assay to identify small molecule agonists of the TGF-beta/Smad signaling pathway (AID 1346859; active means well fitted activation curve with a large enough effect in the signal ratio in the repeat runs, not every such curve was filed as active; the % refers to the signal ratio; further: series mostly up to about 77 µM). The method, boiled down:
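Stable Smad binding element-beta-lactamase HEK 293T cells; 5 hr compound exposure at 37 C under 5% CO2; 2 hr room-temperature substrate step; fluorescence excited at 405 nm, collected at 460 nm and 530 nm.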
Background: Quantitative high-throughput screening tests each substance at several concentrations.

For test [3], the target named is Thyrotropin-releasing hormone receptor (Homo sapiens) (UniProt P34981). Briefly: qHTS assay to identify small molecule antagonists of the thyrotropin-releasing hormone receptor (TRHR) signaling pathway (AID 1346877; active means well fitted inhibition curve with a large enough effect in the repeat runs, not every such curve was filed as active; further: series mostly up to about 51 µM). The gist of the method:
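Overnight-plated (18 h, 37 °C) HEK293 cells expressing TRHR were dye-loaded 2 h, treated with compound, then stimulated with TRH at 1 nM final. Fluorescence intensity was captured every second for 3 min.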

For test [4] the target is unchanged. Kind of test: qHTS assay to identify small molecule agonists of the thyrotropin-releasing hormone receptor (TRHR) signaling pathway (AID 1346891; calls by dose curve;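 further: HEK293 cells expressing TRHR with calcium dye readout; series mostly up to about 58 µM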). The method, boiled down: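 In 1536-format, 1500 TRHR-Hek293 cells per well grew 18 h, took up calcium dye for 2 h at 37 °C, received compound, and were read kinetically; 15-point titrations, triplicates.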
Test [5] in a line: Human pregnane X receptor (PXR) small molecule agonists, qHTS cell viability counter screen (AID 1346977). Further: nearly all actives have a fitted effect of over 50% in size. The method, boiled down:
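Readout is CellTiter-Fluor fluorescence from PXR-Luc HepG2 cells. Plated cells rested 5hr, then were treated with compounds for 24hr at 37C and 5% CO2, with reagent present during the last hour.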

Test [6] in a line: Caspase-3/7 induction in HepG2 cells by small molecules, qHTS assay (AID 1346978). Further: nearly all actives have a fitted effect of over 15% in size. The gist of the method: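 Caspase-3/7 induction was measured by Caspase-Glo 3/7 luminescence (30 min, room temperature) after a 17 hr compound exposure of wild-type HepG2 cells seeded at 2,000 per well and pre-incubated 5 hr.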
The nature of test [7]: Caspase-3/7 induction in CHO-K1 cells by small molecules, qHTS cell viability counter screen (AID 1346979). Further: nearly all actives have a fitted effect of over 35% in size. The method, boiled down: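 To flag cytotoxic compounds, treated CHO-K1 wild-type cells were given CellTiter-Fluor at 16hr and read fluorescently after 1hr at 37C; the caspase-3/7 luminescence was measured in these same wells.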
A short description of test [8]: Caspase-3/7 induction in CHO-K1 cells by small molecules, qHTS assay (AID 1346980). Further: nearly all actives have a fitted effect of over 15% in size. The method, boiled down: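 Luminescent Caspase-Glo 3/7 read (30min, room temperature) quantified apoptosis induction. Cells were wild-type CHO-K1, treated with compound for 17hr at 37 C and 5% CO2.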
Test [9] deals with Nuclear receptor subfamily 1 group I member 2 (Homo sapiens) (UniProt O75469). Briefly: Human pregnane X receptor (PXR) small molecule agonists, qHTS assay (AID 1346982). Further: nearly all actives have a fitted effect of over 35% in size. The gist of the method: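 Stable HepG2 line reporting PXR-mediated CYP3A4 expression via luciferase. Treatment: 24 hr with compounds in DMSO at 37 C. Detection: ONE-Glo luminescence.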
Test [10] deals with Cytochrome P450 2D6 (Homo sapiens) (UniProt P10635). Kind of test: Cytochrome P450 Family 2 Subfamily D Member 6 (CYP2D6) small molecule antagonists: luciferase reporter qHTS assay (AID 1671196). Further: nearly all actives have a fitted effect of over 50% in size. Further: potency means the concentration at half of the fitted maximal effect. The gist of the method: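 Chemicals tested for interference with CYP2D6 activity; proluciferin substrate, NADPH regeneration, 1 h at room temperature, luminescent detection.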
For orientation: In a reporter assay the amount or activity of a reporter protein is the signal.

The target in test [11] is Cytochrome P450 2C19 (Homo sapiens) (UniProt P33261). Kind of test: Cytochrome P450 Family 2 Subfamily C Member 19 (CYP2C19) small molecule antagonists: luciferase reporter qHTS assay (AID 1671197). Further: nearly all actives have a fitted effect of over 65% in size. Further: potency means the concentration at half of the fitted maximal effect. The gist of the method:
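Relative luminescence units recorded 20 min after the detection reagent stopped a 1 h, 37C CYP2C19 reaction on proluciferin substrate, which was started by NADPH regeneration following 10 min room-temperature compound preincubation; ketoconazole positive control.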

Test [12] addresses Cytochrome P450 2C9 (Homo sapiens) (UniProt P11712). Kind of test: Cytochrome P450 Family 2 Subfamily C Member 9 (CYP2C9) small molecule antagonists: luciferase reporter qHTS assay (AID 1671198). Further: nearly all actives have a fitted effect of over 50% in size. Further: potency means the concentration at half of the fitted maximal effect. The gist of the method:
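Enzyme-substrate mix preincubated with compound 10 min at room temperature; reaction started with NADPH regeneration solution, 1 h 37C. Luminescent luciferin product read after 20 min detection reagent.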

Test [13] addresses Cytochrome P450 1A2 (Homo sapiens) (UniProt P05177). Kind of test: Cytochrome P450 Family 1 Subfamily A Member 2 (CYP1A2) small molecule antagonists: luciferase reporter qHTS assay (AID 1671199). Further: nearly all actives have a fitted effect of over 50% in size. Further: potency means the concentration at half of the fitted maximal effect. The gist of the method: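 Read-out is luminescence from luciferin detection reagent (20 min) proportional to CYP1A2 activity; compounds in DMSO preincubated 10 min with enzyme and proluciferin substrate, then NADPH regeneration solution, 1 h, room temperature.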

Test [14] concerns the target Voltage-gated inwardly rectifying potassium channel KCNH2 (Homo sapiens) (UniProt Q12809). Kind of test: Human Ether-a-go-go-Related Gene (hERG) channel small molecule antagonists: fluorescence cell-based qHTS assay (AID 1671200). The method, boiled down: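 Measured: Tl+ flux via fluorescence (480/540 nm) in hERG-expressing U2OS cells after 1 h dye loading at room temperature.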

Test [15] addresses Cytochrome P450 3A4 (Homo sapiens) (UniProt P08684). Briefly: Cytochrome P450 Family 3 Subfamily A Member 4 (CYP3A4) small molecule antagonists: luciferase reporter qHTS assay (AID 1671201). Further: nearly all actives have a fitted effect of over 50% in size. Further: potency means the concentration at half of the fitted maximal effect. The method, boiled down:
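Setup: enzyme-substrate mix, compound pin transfer, 10 min RT. Reaction: NADPH regeneration solution, 1 h RT. Readout: detection reagent stops turnover, luminescence measured after 20 min, expressed in relative luminescence units.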

Test [16] in a line: Caspase-3/7 induction in HepG2 cells by small molecules, qHTS cell viability counter screen (AID 1346981). Further: series mostly up to about 92 µM; nearly all actives have a fitted effect of over 30% in size. The method, boiled down:
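Treatment of HepG2 cells with DMSO-delivered compounds ran 16 hr at 37 C following a 5-hr pre-incubation of 2,000 cells/well. CellTiter-Fluor fluorescence, read after 1 hr, served as the viability measure in a qHTS format.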

Test [17] addresses Nuclear receptor subfamily 1 group I member 2 (Rattus norvegicus) (UniProt Q9R1A7). Kind of test: Rat pregnane X receptor (rPXR) activation by small molecules, qHTS assay (AID 1346983). Further: nearly all actives have a fitted effect of over 20% in size. Particulars: rPXR luciferase reporter cells, One-Glo luminescence, 24 h; max activation: hits give high values. The gist of the method: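 Luminescent readout (One-Glo luciferase, 30 min room temperature) followed 24 hr compound treatment at 37 C of rPXR cells plated 2,000 per well and preincubated 5hr; qHTS format with compounds delivered in DMSO.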

Test [18] concerns the target Nuclear receptor subfamily 1 group I member 2 (Homo sapiens) (UniProt O75469). Briefly: CYP3A4 induction through human pregnane X receptor (PXR) by small molecules, qHTS assay (AID 1346984). Further: nearly all actives have a fitted effect of over 40% in size. The method, boiled down:
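After 24 h at 37C with compound, DPX-2 cells (HepG2, co-transfected PXR response element and CYP3A4 promoter-luciferase) got 3uM final P450-Glo Luciferin-IPA for 3 h; One-Glo luminescence followed.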

The target is the same in test [19]. Briefly: Human pregnane X receptor (PXR) activation by small molecules, qHTS assay (AID 1346985). Further: nearly all actives have a fitted effect of over 40% in size. The method, boiled down: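 DPX-2 cells (HepG2 co-transfected with a PXR response element and a CYP3A4-promoter luciferase construct) were seeded at 2,000 per well, rested 5 hr at 37C, then exposed to DMSO-dissolved compounds for 24 hr. Activation was read as luciferase luminescence.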

A number with no mark means an inactive call. Results filed as inconclusive are left out. Calls of active or inactive are those of the source. Unless noted, the call rests on the fitted dose curve; in most records, active means well fitted curve in the direction sought with a large enough effect in the repeat runs; inconclusive means weak or mixed curves; inactive means no such curve, though single readings can be large; an effect the other way counts as inactive or inconclusive.
On the % scale 0 is the no-effect control and ±100 the full control effect.

Sequence of Cytochrome P450 2C9 (Homo sapiens) (P11712 whole entry, looked up): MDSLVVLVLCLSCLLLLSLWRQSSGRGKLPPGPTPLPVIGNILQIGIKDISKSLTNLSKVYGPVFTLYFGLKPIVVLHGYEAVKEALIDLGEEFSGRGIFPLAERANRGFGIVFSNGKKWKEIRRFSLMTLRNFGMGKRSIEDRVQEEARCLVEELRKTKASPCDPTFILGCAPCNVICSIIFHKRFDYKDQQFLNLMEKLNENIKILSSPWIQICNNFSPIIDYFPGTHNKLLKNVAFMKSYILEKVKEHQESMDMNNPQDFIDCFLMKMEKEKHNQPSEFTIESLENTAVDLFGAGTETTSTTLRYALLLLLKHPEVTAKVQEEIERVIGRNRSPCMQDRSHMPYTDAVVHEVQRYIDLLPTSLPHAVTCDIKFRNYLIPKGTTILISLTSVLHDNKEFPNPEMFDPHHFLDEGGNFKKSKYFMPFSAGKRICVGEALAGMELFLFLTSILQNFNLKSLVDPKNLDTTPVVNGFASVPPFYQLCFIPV
Sequence of Thyrotropin-releasing hormone receptor (Homo sapiens) (P34981 whole entry, looked up): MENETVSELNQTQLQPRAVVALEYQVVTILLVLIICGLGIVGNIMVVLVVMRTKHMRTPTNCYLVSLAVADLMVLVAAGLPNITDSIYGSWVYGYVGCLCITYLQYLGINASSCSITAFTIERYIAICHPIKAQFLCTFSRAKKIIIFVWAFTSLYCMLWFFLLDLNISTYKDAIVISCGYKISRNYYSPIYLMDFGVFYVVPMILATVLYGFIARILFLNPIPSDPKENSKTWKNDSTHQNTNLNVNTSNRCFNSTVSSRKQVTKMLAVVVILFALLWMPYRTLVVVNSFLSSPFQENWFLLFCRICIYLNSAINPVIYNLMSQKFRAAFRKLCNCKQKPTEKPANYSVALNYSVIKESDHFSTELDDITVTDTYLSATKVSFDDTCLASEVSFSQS
Sequence of Nuclear receptor subfamily 1 group I member 2 (Homo sapiens) (O75469 whole entry, looked up): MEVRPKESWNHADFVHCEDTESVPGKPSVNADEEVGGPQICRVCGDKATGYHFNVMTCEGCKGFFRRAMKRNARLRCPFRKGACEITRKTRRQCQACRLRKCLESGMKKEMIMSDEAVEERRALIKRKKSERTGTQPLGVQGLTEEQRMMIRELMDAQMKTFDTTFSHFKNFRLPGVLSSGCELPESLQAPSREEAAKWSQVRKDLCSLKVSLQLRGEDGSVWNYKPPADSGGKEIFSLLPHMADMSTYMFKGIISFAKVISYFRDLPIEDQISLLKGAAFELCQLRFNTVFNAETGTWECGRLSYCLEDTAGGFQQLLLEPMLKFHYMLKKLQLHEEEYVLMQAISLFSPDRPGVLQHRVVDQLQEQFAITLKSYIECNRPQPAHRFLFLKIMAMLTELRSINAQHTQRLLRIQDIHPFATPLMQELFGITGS
Sequence of Cytochrome P450 2C19 (Homo sapiens) (P33261 whole entry, looked up): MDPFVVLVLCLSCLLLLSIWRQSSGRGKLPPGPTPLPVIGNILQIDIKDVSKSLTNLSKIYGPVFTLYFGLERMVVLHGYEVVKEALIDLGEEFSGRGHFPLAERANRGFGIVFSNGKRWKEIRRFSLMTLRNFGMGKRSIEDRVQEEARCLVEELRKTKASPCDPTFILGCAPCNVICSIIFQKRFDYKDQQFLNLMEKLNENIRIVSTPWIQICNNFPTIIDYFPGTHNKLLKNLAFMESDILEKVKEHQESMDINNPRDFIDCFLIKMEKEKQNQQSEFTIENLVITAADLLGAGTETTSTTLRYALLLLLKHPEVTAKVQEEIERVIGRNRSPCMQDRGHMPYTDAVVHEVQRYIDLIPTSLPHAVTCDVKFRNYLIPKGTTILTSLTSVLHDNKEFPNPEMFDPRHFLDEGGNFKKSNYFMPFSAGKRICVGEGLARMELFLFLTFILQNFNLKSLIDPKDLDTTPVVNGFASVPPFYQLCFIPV
Sequence of Voltage-gated inwardly rectifying potassium channel KCNH2 (Homo sapiens) (Q12809 whole entry, looked up): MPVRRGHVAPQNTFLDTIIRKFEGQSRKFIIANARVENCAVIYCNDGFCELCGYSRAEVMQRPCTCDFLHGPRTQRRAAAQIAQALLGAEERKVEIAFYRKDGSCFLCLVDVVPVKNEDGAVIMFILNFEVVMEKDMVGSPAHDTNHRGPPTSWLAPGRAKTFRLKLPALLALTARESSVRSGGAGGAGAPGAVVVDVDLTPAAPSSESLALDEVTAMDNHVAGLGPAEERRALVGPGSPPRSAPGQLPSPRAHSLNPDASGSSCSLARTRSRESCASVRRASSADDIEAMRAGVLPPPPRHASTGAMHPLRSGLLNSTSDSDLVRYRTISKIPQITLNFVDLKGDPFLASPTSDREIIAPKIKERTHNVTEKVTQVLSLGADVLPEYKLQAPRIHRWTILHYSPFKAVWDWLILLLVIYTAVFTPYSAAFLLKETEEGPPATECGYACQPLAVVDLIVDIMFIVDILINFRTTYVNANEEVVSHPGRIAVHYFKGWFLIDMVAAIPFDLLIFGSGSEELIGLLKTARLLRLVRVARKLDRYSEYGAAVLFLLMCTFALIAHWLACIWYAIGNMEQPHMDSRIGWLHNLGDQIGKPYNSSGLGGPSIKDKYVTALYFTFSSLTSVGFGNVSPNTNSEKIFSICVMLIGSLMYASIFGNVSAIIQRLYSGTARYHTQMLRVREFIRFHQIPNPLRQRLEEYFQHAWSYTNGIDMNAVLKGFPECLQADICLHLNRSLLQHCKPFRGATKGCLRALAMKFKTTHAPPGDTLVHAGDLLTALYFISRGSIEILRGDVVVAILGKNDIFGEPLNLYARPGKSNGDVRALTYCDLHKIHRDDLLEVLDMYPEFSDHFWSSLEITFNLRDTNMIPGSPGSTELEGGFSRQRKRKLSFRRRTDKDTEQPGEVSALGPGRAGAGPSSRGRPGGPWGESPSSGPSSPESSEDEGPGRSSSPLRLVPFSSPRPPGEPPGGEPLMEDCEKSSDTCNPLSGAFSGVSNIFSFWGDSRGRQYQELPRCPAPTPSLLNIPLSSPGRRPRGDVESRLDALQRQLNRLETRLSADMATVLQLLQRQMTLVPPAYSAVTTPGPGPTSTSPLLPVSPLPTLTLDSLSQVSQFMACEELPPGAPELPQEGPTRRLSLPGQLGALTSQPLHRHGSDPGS
Sequence of Cytochrome P450 3A4 (Homo sapiens) (P08684 whole entry, looked up): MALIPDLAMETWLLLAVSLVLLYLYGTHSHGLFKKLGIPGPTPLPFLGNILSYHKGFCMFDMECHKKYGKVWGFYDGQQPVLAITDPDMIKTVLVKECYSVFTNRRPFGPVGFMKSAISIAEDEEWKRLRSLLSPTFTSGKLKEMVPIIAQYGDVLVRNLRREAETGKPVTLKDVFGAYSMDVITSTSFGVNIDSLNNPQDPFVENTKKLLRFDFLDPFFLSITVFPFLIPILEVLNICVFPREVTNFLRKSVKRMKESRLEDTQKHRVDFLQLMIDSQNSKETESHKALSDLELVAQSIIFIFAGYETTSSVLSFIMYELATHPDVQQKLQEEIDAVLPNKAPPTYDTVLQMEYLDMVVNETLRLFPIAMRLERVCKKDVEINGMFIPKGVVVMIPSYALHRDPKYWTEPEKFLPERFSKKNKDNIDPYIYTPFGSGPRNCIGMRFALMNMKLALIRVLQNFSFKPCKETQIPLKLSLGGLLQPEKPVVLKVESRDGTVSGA
Sequence of Cytochrome P450 2D6 (Homo sapiens) (P10635 whole entry, looked up): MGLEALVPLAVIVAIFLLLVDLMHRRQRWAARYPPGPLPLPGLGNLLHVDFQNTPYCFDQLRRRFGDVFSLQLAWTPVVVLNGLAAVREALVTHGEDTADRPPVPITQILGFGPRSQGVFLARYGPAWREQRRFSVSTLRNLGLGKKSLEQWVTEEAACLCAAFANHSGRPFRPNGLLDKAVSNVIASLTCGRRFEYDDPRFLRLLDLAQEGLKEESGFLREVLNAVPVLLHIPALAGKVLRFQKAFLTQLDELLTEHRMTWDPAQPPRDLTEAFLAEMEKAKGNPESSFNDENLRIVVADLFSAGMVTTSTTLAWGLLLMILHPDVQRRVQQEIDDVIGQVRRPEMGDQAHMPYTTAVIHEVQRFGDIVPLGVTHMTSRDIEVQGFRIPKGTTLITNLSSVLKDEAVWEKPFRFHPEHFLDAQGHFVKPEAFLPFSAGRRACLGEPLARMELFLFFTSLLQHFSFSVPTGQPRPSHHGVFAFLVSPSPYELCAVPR
Sequence of Cytochrome P450 1A2 (Homo sapiens) (P05177 whole entry, looked up): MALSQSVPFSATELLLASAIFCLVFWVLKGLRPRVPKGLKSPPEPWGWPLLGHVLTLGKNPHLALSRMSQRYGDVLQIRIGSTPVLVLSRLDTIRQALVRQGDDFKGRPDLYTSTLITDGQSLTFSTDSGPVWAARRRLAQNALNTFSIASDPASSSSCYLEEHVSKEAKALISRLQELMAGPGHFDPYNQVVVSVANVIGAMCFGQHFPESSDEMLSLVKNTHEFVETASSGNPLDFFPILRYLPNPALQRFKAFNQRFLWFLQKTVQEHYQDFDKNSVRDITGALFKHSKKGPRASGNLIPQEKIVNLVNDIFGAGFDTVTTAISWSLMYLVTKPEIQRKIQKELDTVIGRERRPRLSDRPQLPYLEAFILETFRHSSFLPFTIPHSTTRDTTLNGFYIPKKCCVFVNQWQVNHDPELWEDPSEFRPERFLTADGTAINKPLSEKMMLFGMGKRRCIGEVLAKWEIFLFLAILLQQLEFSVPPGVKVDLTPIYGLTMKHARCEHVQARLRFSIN
Sequence of Nuclear receptor subfamily 1 group I member 2 (Rattus norvegicus) (Q9R1A7 whole entry, looked up): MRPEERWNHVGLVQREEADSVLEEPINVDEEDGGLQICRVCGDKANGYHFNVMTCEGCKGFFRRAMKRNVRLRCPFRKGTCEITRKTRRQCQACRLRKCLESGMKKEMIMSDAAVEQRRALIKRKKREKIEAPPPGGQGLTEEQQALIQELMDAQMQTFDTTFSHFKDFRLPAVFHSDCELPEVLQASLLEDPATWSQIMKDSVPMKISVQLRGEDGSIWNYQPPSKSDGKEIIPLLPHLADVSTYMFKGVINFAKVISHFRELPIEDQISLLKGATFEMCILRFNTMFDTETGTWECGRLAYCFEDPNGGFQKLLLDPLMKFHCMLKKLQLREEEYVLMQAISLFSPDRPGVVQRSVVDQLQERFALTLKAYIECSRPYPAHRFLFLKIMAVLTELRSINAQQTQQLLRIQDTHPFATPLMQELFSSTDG

For the molecule `CC1(N)CCC(C(C)(C)N)CC1` (stereo not drawn), the call in [1], in test [2], in test [3], in [4], in [6] and in [8] was inactive. The Potency result in test [5], in test [7], in test [9], in [11], in [12] and in test [13] was “inactive” in each case. For the same molecule, the Potency result in test [14] and in test [15] was “inactive” each time. Further, in test [10], the Potency is 20 µM (active).
Take `Cc1cccc(C(=O)O)c1[N+](=O)[O-]`: the molecule was called inactive in test [1], in [2], in [3], in [4], in test [6] and in test [8]. Further, the Potency entry in [5], in [7], in test [16], in test [11] and in test [14] was “inactive” in each case. The results for the Potency in test [10] and in test [13] were 31.8 µM (active) and 63.4 µM (active), respectively.
As to `O=C(O)c1ccccc1C(=O)Nc1ccc(S(=O)(=O)Nc2nccs2)cc1`, the molecule was called inactive in test [1], in test [2], in test [3], in test [4], in test [6] and in [8]. Further, the Potency result in test [5], in test [7], in test [16], in test [10], in test [13] and in test [14] was “inactive” each time. The Potency entry in [15] was “inactive”.
For `O=C(Oc1ccccc1C(=O)O)c1ccccc1O`, the outcome in [1], in test [2], in [3], in test [4], in [6] and in [8] was inactive. In addition, the outcome in test [18] was inactive. Also, the Potency result in test [5], in test [7], in test [16], in [19], in test [10] and in [13] was “inactive” in each case. For the same molecule, the Potency result in test [14] and in test [15] was “inactive” each time. Besides, the max activation in [17] is -2.38%.
Take `C=CCOCC(CO)(COCC=C)COCC=C`: the molecule was called inactive in test [1], in test [2], in [3], in test [4], in test [6] and in [8]. The Potency result in [5], in test [7], in test [16], in test [10] and in test [14] was “inactive” throughout. Further, the Potency in test [11] was 0.717 µM (active); in test [12], 7.17 µM (active); in test [13], 25.5 µM (active); in test [15], 10.1 µM (active).
Regarding `Cc1nc([N+](=O)[O-])cn1-c1ccc([N+](=O)[O-])cc1`, the molecule was classed as inactive in test [1], in [2], in test [3], in [4], in test [6] and in test [8]. Moreover, the Potency result in test [5], in test [7], in test [16], in [9], in test [11] and in test [12] was “inactive” in each case. Further, the Potency entry in test [13], in test [14] and in test [15] was “inactive” in each case.
Turning to `COC(OC)C(C)c1ccccc1` (stereo not drawn), the outcome in test [1], in test [2], in test [3], in test [4], in [6] and in test [8] was inactive. The Potency entry in test [5], in [7], in test [16], in test [10], in test [12] and in [14] was “inactive” throughout. In addition, in test [15], the Potency entry was “inactive”.
Consider `NS(=O)(=O)c1ccccc1OC(F)(F)F`, for which the outcome in test [1], in test [2], in test [3], in test [4], in test [6] and in test [8] was inactive. For the same molecule, the Potency result in [5], in [7], in [16], in test [9], in [10] and in test [14] was “inactive” each time. The Potency entry in test [15] is “inactive”.
In the case of `CCCCCCCC[Si](OCC)(OCC)OCC`, the molecule was called inactive in test [1], in test [2], in [3], in test [4], in [6] and in [8]. Also, the Potency result in test [5], in [7], in test [9], in test [10], in [11] and in test [12] was “inactive” throughout. Also, the Potency entry in test [13], in [14] and in [15] was “inactive” each time.
